G9a block: blocks human histone lysine methyltransferase G9a | Q96KQ7 | G9a H3K9 monomethylation, AlphaScreen, 2 h | Potency, µM (top dose mostly 102 µM), usual class: inhibitors | actives 8.8% (n = 350,000) | AID 504332; note: nearly all actives have a fitted effect of over 75% in size
Target sequence (Q96KQ7 913-1193 limits assumed): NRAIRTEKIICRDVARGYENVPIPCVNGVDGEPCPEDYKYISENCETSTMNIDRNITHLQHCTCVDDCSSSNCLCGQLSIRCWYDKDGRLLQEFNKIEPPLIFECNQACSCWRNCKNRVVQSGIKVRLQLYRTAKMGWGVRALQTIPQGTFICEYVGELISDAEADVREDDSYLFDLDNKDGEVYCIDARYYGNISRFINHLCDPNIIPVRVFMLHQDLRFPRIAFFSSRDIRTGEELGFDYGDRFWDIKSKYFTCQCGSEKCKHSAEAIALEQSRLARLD
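Methyltransferase reactions run at room temperature for 2 h (20 nM enzyme, 500 nM biotin-H3K9 peptide, 20 uM SAM) after a 15 min compound preincubation; product detected by AlphaScreen beads and anti-H3K9me1 antibody.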
L3MBTL1 inh: inhibitors of human L3MBTL1; Q9Y468; AlphaScreen L3MBTL1–H3K9me1 peptide binding; Potency, µM (top dose mostly 57.1 µM), hits mostly inhibitors; actives 0.66% (n = 230,000); AID 485360; note: nearly all actives have a fitted effect of over 60% in size
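Read-out is AlphaScreen signal from streptavidin donor and nickel chelate acceptor beads (10 ug/mL final each) bridging L3MBTL1 (50 nM) and biotinylated K9-monomethylated H3(1-15) peptide (75 nM), after 30 min compound exposure at room temperature.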
BAZ2B block: inhibitors of human BAZ2B bromodomain; AID 504333; Potency, µM (highest dose often 114 µM), hits mostly inhibitors; Q9UIF8; AlphaScreen BAZ2B-H3K14Ac peptide displacement; actives 4.4% (n = 360,000); note: nearly all actives have a fitted effect of over 60% in size
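Complex of BAZ2B and biotin-H3K14Ac (50 nM apiece) forms over 30 min at RT, then faces library compounds up to 110 uM for another 30 min; AlphaScreen beads added, 20 min dark incubation, luminescence read.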
JMJD2A Tudor inh: inhibitors of human JMJD2A Tudor domain | actives 4.4% (n = 390,000) | Potency, µM (highest dose often 114 µM), actives largely listed as inhibitors | AlphaScreen JMJD2A-Tudor / H3K4me3 peptide binding | AID 504339 | O75164; note: nearly all actives have a fitted effect of over 50% in size
HP1b binding inh: inhibitors of HP1-beta chromodomain binding to methylated histone tails; P83916; AlphaScreen HP1-beta / biotin-H3K9me3 peptide binding; Potency, µM (titrated, usually from 114 µM), most hits filed as inhibitors; actives 0.56% (n = 390,000); AID 540317; note: nearly all actives have a fitted effect of over 70% in size
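HP1-beta protein (50 nM final) preincubated 30 min at room temperature with biotinylated H3(1-18)K9me3 peptide (50 nM) in PBS pH 7.4, 0.01% Tween-20, then compound added for 30 min. AlphaScreen streptavidin donor/nickel chelate acceptor beads (10 ug/mL final), 30 min dark, luminescence read.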
PI5P4K alpha inh: inhibitors of human PI5P4K alpha. P48426. PI5P4Kalpha enzyme, ADP-Glo luminescence, 60 min; hits give low values. actives 1.2% (n = 330,000). max response, %; active = max response of -50% or lower; inconclusive = between -30% and -50%; inactive = -30% or higher; note: value at the top dose of about 77 µM
Target sequence (P48426 whole entry, looked up): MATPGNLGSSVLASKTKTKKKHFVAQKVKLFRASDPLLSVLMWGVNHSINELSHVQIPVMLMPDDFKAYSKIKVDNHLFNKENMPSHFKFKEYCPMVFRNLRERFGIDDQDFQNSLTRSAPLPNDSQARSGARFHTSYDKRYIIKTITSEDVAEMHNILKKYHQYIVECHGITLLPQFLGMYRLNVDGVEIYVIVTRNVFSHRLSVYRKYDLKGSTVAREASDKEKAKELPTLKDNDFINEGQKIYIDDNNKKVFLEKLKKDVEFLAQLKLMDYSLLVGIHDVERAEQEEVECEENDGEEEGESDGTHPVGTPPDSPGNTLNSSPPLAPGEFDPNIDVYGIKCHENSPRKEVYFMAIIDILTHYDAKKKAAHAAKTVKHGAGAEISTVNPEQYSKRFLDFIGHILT
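ADP-Glo luminescence end-point after a 60 min room-temperature kinase reaction. PI5P4Kalpha and substrate in HEPES pH 7.4 buffer with EGTA, 0.1% CHAPS and 5% DMSO; ATP at 5 microM final.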
Numbers stand for hits; i = inactive; ? = inconclusive; nt = no result given; [ ] = dose if it differs, or a comment. Shown are actives, neighbours in structure and some others; about 11% of the full set was active somewhere. Unless noted, calls come from the whole dose curve; as a rule, active = well fitted inhibition curve with a large enough effect; inconclusive = small, poorly fitted or top-dose-only effect; inactive = no such curve, though single readings can be large or run the other way.

SMILES	G9a block	L3MBTL1 inh	BAZ2B block	JMJD2A Tudor inh	HP1b binding inh	PI5P4K alpha inh
CCC(C)NC(=O)Cn1c(=O)n(-c2ccc(C)c(C)c2)c(=O)c2c(C)c(C(=O)N(CC)CC)sc21 (stereo unspecified)	i	nt	i	?	i	nt
CN(C)CC(CCC(CN(C)C)C(=O)c1ccccc1)C(=O)c1ccccc1 (stereo unspecified)	45µM	i	i	i	i	i
CCOc1ccc(CNC(=O)Cn2nc(C)c3sc4ccccc4c3c2=O)cc1	i	nt	i	?	i	nt
CNC(=S)N(CCc1c(C)[nH]c2ccccc12)Cc1cc(OC)c(OC)c(OC)c1	?	i	45µM	?	i	i
CC(=O)Nc1cccc2cccnc12	nt	nt	nt	i	i	nt
CCOC(=O)C1=C(Cc2ccc(Cl)cc2)C(=O)c2ccccc2C1=O	2.5µM	nt	22µM	35µM	20µM	nt
O=C(CNCc1ccc(Cl)cc1)Nc1ccc(C(=O)N2CCCCC2)cc1	7.1µM	nt	56µM	1.1µM	45µM	i
O=C(CN1CCN(S(=O)(=O)c2ccc(Cl)cc2)CC1)NCC1(N2CCOCC2)CCCCC1	i[12.7 µM]	i	i	i	i	i
CC(NCc1ccccc1)C1COc2ccccc2O1 (stereo unspecified)	31.6µM	nt	?	3.16µM	i	i
COc1ccc(/C=C2/SC(=S)N(n3c(C)ccc3C)C2=O)cc1	16µM	nt	10µM	35µM	?	i
CCN(CC)c1ccc(C(=O)Nc2cccc(F)c2)cc1	i	nt	i	i	i	i
COc1ccccc1CNC(=O)C1CCN(S(=O)(=O)c2ccc3c(ccn3C)c2)CC1	i	nt	i	i	i	nt
COCCNC(=O)CCn1c(=O)c2cc(OC)c(OC)cc2n(CC(=O)Nc2ccc(Cl)cc2F)c1=O	i	nt	i	i	i	nt
CCCOc1ccc(C2C(C(=O)/C=C/c3ccco3)=C(O)C(=O)N2CCN2CCOCC2)cc1OC (stereo unspecified)	45µM	nt	nt	?	i	i
CCOC(=O)C1CCN(c2nc(C)cc(C)c2C#N)CC1	i[12.7 µM]	i	i	i	i	i
CCN1CCN(c2oc(-c3ccccc3C)nc2S(=O)(=O)c2ccccc2)CC1	35µM	i	?	?	i	i
COc1ccc(C2/C(=C(/O)c3ccc(S(=O)(=O)N4CCOCC4)cc3)C(=O)C(=O)N2CCN2CCOCC2)cc1 (stereo unspecified)	50µM	nt	?	i	i	i
CCNC(=S)NCCN1CCCCC1	i	nt	i	i	i	i
CCOC(=O)CCCCN(Cc1ccccc1F)S(=O)(=O)c1ccc(F)c(C(=O)Nc2cc(Cl)cc(Cl)c2)c1	i	nt	i	i	i	nt
Cc1cn(CCC(=O)Nc2ccc(N3CCOCC3)cc2)c2ccccc12	45µM	i	?	?	i	i
O=C(CN1CCCCC1)Nc1ccc(N2CCCCCC2)cc1	17.8µM	i	14.1µM	50.1µM	?	i
CC(=O)c1cc(C(=O)Nc2cccc(C)c2)c2ccccn12	i	nt	i	i	i	nt
Cc1nc2c3cc(F)ccc3n(Cc3ccccc3F)c2s1	i	i	50.1µM	i	i	i
CN1CCC(C(=O)C(=O)O)C1=O (stereo unspecified)	nt	nt	nt	20µM	71µM	i
CC(C)Oc1ccc(C(=O)NC2=NCCS2)cc1	3.5µM	nt	i	i	?	?
SMILES	G9a block	L3MBTL1 inh	BAZ2B block	JMJD2A Tudor inh	HP1b binding inh	PI5P4K alpha inh
COc1cc(C(=O)OCCc2c(C)nc3nc[nH]n3c2=O)cc(OC)c1OC	i	nt	i	i	i	i
O=C(Cn1c(SCCOc2ccccc2Cl)nc2ccccc21)N1CCOCC1	i	nt	i	i	i	nt
CC1CCCN(S(=O)(=O)c2cc3c(cc2Cl)NC(=O)CO3)C1 (stereo unspecified)	i	nt	i	?	i	nt
CCOC(=O)c1cccc(NC(=O)CCS(=O)(=O)c2ccc3c(c2)CCN3C(=O)CC)c1	11µM	nt	nt	25µM	i	nt
Cc1ccc(-n2nc(CO)c(C(=O)NC(C)c3ccccc3)n2)cc1C (stereo unspecified)	i	nt	i	i	i	nt
O=C(O)C(Cc1ccccc1)N1C(=O)c2c(Cl)c(Cl)c(Cl)c(Cl)c2C1=O (stereo unspecified)	nt	nt	nt	89.1µM	i	i
CCOC(=O)C1CCN(C(=O)Nc2ccc3nc(-c4ccco4)c(-c4ccco4)nc3c2)CC1	1.6µM	3.5µM	11µM	79µM	40µM	-70
O=C(C1CCCN(S(=O)(=O)c2ccc(Br)s2)C1)N1CCN(c2ccccc2F)CC1 (stereo unspecified)	?	nt	i	i	i	nt
CC(=O)Nc1ccc(S(=O)(=O)NNC(=O)c2sc(=S)n(C)c2C)cc1	i	i	i	0.71µM	i	i
CSc1ccccc1NC(=O)CNCCCN1CCOCC1	3.5µM	i	56µM	0.11µM	i	i
COc1cccc(C2C3=C(CCCC3=O)NC3=C2C(=O)c2ccccc23)c1 (stereo unspecified)	?	?	i	nt	nt	nt
COC(=O)c1c(-c2cccc(OC)c2)csc1N	40µM	i	?	i	i	i
CSC1=NC2(CCN(C(=O)NC3CCCCC3)CC2)N=C1c1ccc(C)c(C)c1	i	nt	i	i	i	nt
CCC1=C(c2ccc(C)cc2)S(=O)(=O)N=C1N1CCC(C(=O)NCCc2cccc(OC)c2)CC1	i	nt	i	i	i	nt
C=CCCN(Cc1ccc(OC)cc1)S(=O)(=O)c1ccccc1Br	nt	nt	nt	i	i	nt
O=C(NC1CCCC1)C1c2ccccc2OCC(=O)N1Cc1ccco1 (stereo unspecified)	nt	nt	nt	nt	nt	i
O=c1[nH]c2cc3c(cc2cc1C(c1nnnn1Cc1ccccc1)N1CCCCCC1)OCCO3 (stereo unspecified)	14µM	nt	i	i	i	i
Cc1cccc(C2c3[nH]c4ccccc4c3CCN2C(=O)c2cc3c([nH]c2=O)CCCC3)n1 (stereo unspecified)	i[12.7 µM]	i	44.7µM	?	i	i
Cc1ccccc1C(=O)NNC1=NCCC1	2µM	nt	?	1.6µM	i	nt
C=CCn1c(=O)c2ccccc2n2c(SCc3nc4ccccc4s3)nnc12	13µM	nt	i	i	i	i
CC(=O)N1CCc2nc3sc(C(=O)c4ccc(F)cc4)c(N)c3c(C(F)(F)F)c2C1	i	nt	50.1µM	?	i	nt
O=C(N/N=C/C=C/c1ccccc1)c1cccnc1	i	i	i	i	i	i
O=C(O)c1ccccc1C(=O)NNc1ccc(F)cc1F	50µM	i	i	i	i	i
CCOC(=O)C1=C(C(F)(F)F)Nc2ncnn2C1c1cccc(OC)c1OC (stereo unspecified)	i	i	i	i	i	i
Cc1cc(OCCN2CCOCC2)ccc1Cl	10µM	i	?	i	?	i
SMILES	G9a block	L3MBTL1 inh	BAZ2B block	JMJD2A Tudor inh	HP1b binding inh	PI5P4K alpha inh
COc1cc(C2C3=C(CCCC3=O)Nc3[nH]n(-c4ccccc4)c(=O)c32)ccc1OC(C)=O (stereo unspecified)	45µM	nt	?	i	i	i
COc1ccc2c(c1)Cc1sc(NC(=O)c3ccco3)nc1-2	56µM	i	i	i	i	i
COc1ccc(Cn2ccnc2SCC(=O)NCc2ccccc2)cc1	i	nt	i	i	i	nt
O=C(Nc1nnc2n1CCS2)c1cc(C(F)(F)F)cc(C(F)(F)F)c1	i	nt	i	i	i	nt
Cc1cccc(NC(=O)c2ccc(C(=O)c3ccccc3)cc2)n1	7.94µM	i	i	i	i	i
Cc1cccc(Cc2c(C)nc3nc(SCC(=O)NCc4ccc(F)cc4)nn3c2C)c1	i	nt	i	i	i	nt

High-throughput results from PubChem.
